From PubChem BioAssay (NCATS)
Inconclusive results are not listed. A call without a number means that no potency is given here. The source holds several records for some structures; these can differ, active in one and inactive in another. Activity calls are given as the source filed them. Calls come from the whole dose curve; as a rule, active = well fitted curve in the direction sought with a large enough effect; inconclusive = small, poorly fitted or top-dose-only effect, or another doubt; inactive = no such curve, though single readings can be large; an effect the other way counts as inactive or inconclusive.

Assay: Identifying Small Molecule Inhibitors of Pancreatic Cancer Stem Cells (A278, Adherent) (AID 1259361);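 note: viability read after 48 h compound exposure; nearly all actives have a fitted effect of over 35% in size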
Details: series mostly up to 46.1 µM
In short: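 After a 4 h attachment period, compounds were pinned into wells and cultures held 48 h under standard incubator conditions. Viability was then measured as CellTiter-Glo luminescence following 10 min at room temperature.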

| SMILES | IC50 (viability decrease) |
| --- | --- |
| CNCc1ccc(-c2[nH]c3cc(F)cc4c3c2CCNC4=O)cc1 | 20.9 µM (active) |
| C[C@@H]1CN(Cc2ccc(F)cc2)[C@@H](C)CN1C(=O)c1cc2c(C(=O)C(=O)N(C)C)cn(C)c2cc1Cl | 20.9 µM (active) |
| Cc1ccc(-n2nc(C(C)(C)C)cc2NC(=O)Nc2ccc(OCCN3CCOCC3)c3ccccc23)cc1 | 18.7 µM (active) |
| COCC(=O)NCC=Cc1ccc2ncnc(Nc3ccc(Oc4ccc(C)nc4)c(C)c3)c2c1 | 20.9 µM (active) |
| COc1ccc(CC2=NN3C([C@@H](CCc4ccccc4)[C@@H](C)O)=NC(C)C3C(=O)N2)cc1OC (stereo partly drawn) | 23.5 µM (active) |
| COc1ccc(C2=N[C@H](c3ccc(Cl)cc3)[C@H](c3ccc(Cl)cc3)N2C(=O)N2CCNC(=O)C2)c(OC(C)C)c1 | 18.7 µM (active) |
| Cc1cc2c(C(C)C)c(O)c(O)c(C=O)c2c(O)c1-c1c(C)cc2c(C(C)C)c(O)c(O)c(C=O)c2c1O | 26.4 µM (active) |
| CCC(C)(C)C(=O)O[C@H]1C[C@@H](C)C=C2C=C[C@H](C)[C@H](CC[C@@H]3C[C@@H](O)CC(=O)O3)[C@H]21 | 3.17 µM (active) |
| CC[C@H](Nc1ncnc2nc[nH]c12)c1nc2cccc(F)c2c(=O)n1-c1ccccc1 | 20.9 µM (active) |

Assay: Identifying Small Molecule Inhibitors of Pancreatic Cancer Stem Cells (Panc1, Adherent) (AID 1259362); note: potency is the fitted concentration of half-maximal effect
Details: Potency: viability; series mostly up to 46.1 µM
In short: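 Pre-formed 14-day tumor spheroids or adherent cells dosed and incubated 48 h, 37C, 5% CO2. Viability assessed by CellTiter-Glo.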

| SMILES | Potency |
| --- | --- |
| CNCc1ccc(-c2[nH]c3cc(F)cc4c3c2CCNC4=O)cc1 | inactive |
| C/C(=C\C(=O)Nc1ccccc1C(=O)O)c1ccc2ccccc2c1 | inactive |
| COc1ccc(CCN2CCN(CCCc3ccccc3)CC2)cc1OC | inactive |
| COc1ccc(CC2=NN3C([C@@H](CCc4ccccc4)[C@@H](C)O)=NC(C)C3C(=O)N2)cc1OC (stereo partly drawn) | inactive |
| COc1ccc(C2=N[C@H](c3ccc(Cl)cc3)[C@H](c3ccc(Cl)cc3)N2C(=O)N2CCNC(=O)C2)c(OC(C)C)c1 | inactive |
| CCOC(=O)N[C@@H]1CC[C@@H]2[C@@H](C1)C[C@H]1C(=O)O[C@H](C)[C@H]1[C@@H]2C=Cc1ccc(-c2cccc(F)c2)cn1 | inactive |
| Cc1ccnc(NS(=O)(=O)c2ccc(NC(=O)Nc3ccc(S(=O)(=O)Nc4nccc(C)n4)cc3)cc2)n1 | 0.0235 µM (active) |
| CC[C@H](Nc1ncnc2nc[nH]c12)c1nc2cccc(F)c2c(=O)n1-c1ccccc1 | inactive |

Assay: P-glycoprotein substrates identified in KB-3-1 adenocarcinoma cell line, qHTS therapeutic library screen (AID 1346986); note: nearly all actives have a fitted effect of over 60% in size;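 note: potency is the fitted concentration of half-maximal effect; potency is for cytotoxicity meaning loss of cell viability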
Details: KB-3-1 parental cells viability, CellTiter-Glo, 72 h; series mostly up to 44.5 µM
In short: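 KB-3-1 parental cells and P-gp-overexpressing KB-8-5-11 (colchicine omitted during assay) plated at 500 cells/well, dosed in dose-response, incubated 72 h at 37 degree C. CellTiter-Glo luminescence read; KB-8-5-11 also tested with tariquidar.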

| SMILES | Potency | outcome |
| --- | --- | --- |
| O=C(Nc1nc2ccccc2n1CCN1CCOCC1)c1cccc([N+](=O)[O-])c1 | inactive | – |
| CNC[C@H](O)c1cccc(O)c1 | inactive | – |
| Cc1ccc(-n2nc(C(C)(C)C)cc2NC(=O)Nc2ccc(OCCN3CCOCC3)c3ccccc23)cc1 | inactive | – |
| OC(CCN1CCCCC1)(c1ccccc1)C1CC2C=CC1C2 (stereo not drawn) | inactive | – |
| Cc1cn[nH]c1 | inactive | – |
| COc1cc(Nc2ncc3c(n2)-c2ccc(Cl)cc2C(c2c(F)cccc2OC)=NC3)ccc1C(=O)O | 0.103 µM (active) | – |
| NC(=O)c1cnccn1 | inactive | – |
| C1COC(NC(C2CC2)C2CC2)=N1 | inactive | – |
| Clc1cccc(Cl)c1NC1=NCCN1 | inactive | – |
| Cc1ccnc(NS(=O)(=O)c2ccc(NC(=O)Nc3ccc(S(=O)(=O)Nc4nccc(C)n4)cc3)cc2)n1 | inactive | – |
| NC(N)=NC(=O)c1nc(Cl)c(N)nc1N | inactive | – |
| CC[C@H](Nc1ncnc2nc[nH]c12)c1nc2cccc(F)c2c(=O)n1-c1ccccc1 | – | inactive [at 9.29 µM] |
| Cc1ccccc1C(OCCN(C)C)c1ccccc1 (stereo not drawn) | inactive | – |

Assay: P-glycoprotein substrates identified in KB-8-5-11 adenocarcinoma cell line, qHTS therapeutic library screen (AID 1346987); note: nearly all actives have a fitted effect of over 65% in size; note: potency is the fitted concentration of half-maximal effect
Details: KB-8-5-11 (P-gp overexpressing) viability, CellTiter-Glo, 72 h; series mostly up to 44.5 µM
In short: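 P-gp-mediated resistance screen: KB-8-5-11 cells treated 72 h with compounds in dose-response. CellTiter-Glo viability.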

| SMILES | Potency | activity change, negative = cytotoxicity |
| --- | --- | --- |
| O=C(Nc1nc2ccccc2n1CCN1CCOCC1)c1cccc([N+](=O)[O-])c1 | inactive | – |
| CNCc1ccc(-c2[nH]c3cc(F)cc4c3c2CCNC4=O)cc1 | inactive | – |
| C[C@@H]1CN(Cc2ccc(F)cc2)[C@@H](C)CN1C(=O)c1cc2c(C(=O)C(=O)N(C)C)cn(C)c2cc1Cl | inactive | – |
| Cc1ccc(NC(=O)c2cccc(C(C)(C)C#N)c2)cc1Nc1ccc2ncn(C)c(=O)c2c1 | 16.6 µM (active) | – |
| CNC[C@H](O)c1cccc(O)c1 | inactive | – |
| O=C(c1cc(Cc2n[nH]c(=O)c3ccccc23)ccc1F)N1CCN(C(=O)C2CC2)CC1 | inactive | – |
| OC(CCN1CCCCC1)(c1ccccc1)C1CC2C=CC1C2 (stereo not drawn) | inactive | – |
| Cc1cn[nH]c1 | inactive | – |
| Cn1cnc2c(F)c(Nc3ccc(Br)cc3Cl)c(C(=O)NOCCO)cc21 | inactive | – |
| C/C(=C\C(=O)Nc1ccccc1C(=O)O)c1ccc2ccccc2c1 | inactive | – |
| COc1ccc(CCN2CCN(CCCc3ccccc3)CC2)cc1OC | inactive | – |
| OCCn1cc(-c2cnc3nnn(Cc4ccc5ncccc5c4)c3n2)cn1 | inactive | – |
| NC(=O)c1ccc(-c2nc(-c3ccc4c(c3)OCCO4)c(-c3ccccn3)[nH]2)cc1 | inactive | – |
| COc1cc(Nc2ncc3c(n2)-c2ccc(Cl)cc2C(c2c(F)cccc2OC)=NC3)ccc1C(=O)O | 0.0833 µM (active) | – |
| CNC(=O)c1ccc(C)c(-n2c(C)cc(OCc3ccc(F)cc3F)c(Br)c2=O)c1 | inactive | – |
| COc1ccc(CC2=NN3C([C@@H](CCc4ccccc4)[C@@H](C)O)=NC(C)C3C(=O)N2)cc1OC (stereo partly drawn) | inactive | – |
| NC(=O)c1cnccn1 | inactive | – |
| CC(C)(N)C(=O)N[C@H](COCc1ccccc1)C(=O)N1CCC2(CC1)CN(S(C)(=O)=O)c1ccccc12 | inactive | – |
| Cc1cc2c(C(C)C)c(O)c(O)c(C=O)c2c(O)c1-c1c(C)cc2c(C(C)C)c(O)c(O)c(C=O)c2c1O | 11.8 µM (active) | – |
| CCCS(=O)(=O)Nc1ccc(F)c(C(=O)c2c[nH]c3ncc(-c4ccc(Cl)cc4)cc23)c1F | inactive | – |
| C1COC(NC(C2CC2)C2CC2)=N1 | inactive | – |
| CCC(C)(C)C(=O)O[C@H]1C[C@@H](C)C=C2C=C[C@H](C)[C@H](CC[C@@H]3C[C@@H](O)CC(=O)O3)[C@H]21 | 16.6 µM (active) | – |
| Clc1cccc(Cl)c1NC1=NCCN1 | inactive | – |
| N#CC[C@H](C1CCCC1)n1cc(-c2ncnc3[nH]ccc23)cn1 | 26.4 µM (active) | – |
| Cc1ccnc(NS(=O)(=O)c2ccc(NC(=O)Nc3ccc(S(=O)(=O)Nc4nccc(C)n4)cc3)cc2)n1 | 14.8 µM (active) and inactive | – |
| NC(N)=NC(=O)c1nc(Cl)c(N)nc1N | 25.9 µM (active) | – |
| CC[C@H](Nc1ncnc2nc[nH]c12)c1nc2cccc(F)c2c(=O)n1-c1ccccc1 | – | 3.11% [at 9.29 µM] (inactive) |
| Cc1ccccc1C(OCCN(C)C)c1ccccc1 (stereo not drawn) | inactive | – |
